Bioassay records: PubChem, National Center for Advancing Translational Sciences (NCATS)
Compounds with a hit are over-represented: about 2.8% of the library has one in this group of screens.
S2 tox: reduces viability in counter-screen for ATXN expression inhibitors | S2 cells (HEK-293 line with an ATXN2-luciferase reporter) viability, CellTiter-Fluor protease fluorescence, 24 h | Potency, µM (doses to about 56.7 µM), actives largely listed as cytotoxic | 400,000 tested, 0.49% active; further: potency means the concentration at half of the fitted maximal effect; nearly all actives have a fitted effect of over 40% in size
HepG2 viability: kills HepG2 cells in TGF-b inhibitor counter-screen. 410,000 tested, 0.76% active. Potency, µM (highest dose often 46.1 µM), without a hit: top-dose activity change, negative = cytotoxicity, usual class: cytotoxic. HepG2 CAGA-GFP viability, ATP luminescence, 18 h; further: potency means the concentration at half of the fitted maximal effect
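CellTiter-Glo luminescence gave cytotoxicity after 18 hours at 37 degrees C. The cells were HepG2 CAGA-GFP in 1% FBS DMEM, stimulated with 500 pg/mL TGF-beta after compound addition. %Activity was normalised to no-cell wells (complete cell-killing) and DMSO (no toxicity), and curves were fitted and classified.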
Six1-Eya2 inh: blocks human Six1 binding to Eya2; Q15475+O00167; AlphaScreen GST-Six1/His-Eya2 binding, biochemical; stronger effect = lower value; activity change, % (concentration not given with the values); 360,000 tested, 0.56% active; AID 651725; in the data active means activity change below about -65%; inconclusive means mostly about -30% to -63%; further: on the % scale 0 is the no-effect control and ±100 the full control effect
Target sequence (O00167 whole entry, looked up): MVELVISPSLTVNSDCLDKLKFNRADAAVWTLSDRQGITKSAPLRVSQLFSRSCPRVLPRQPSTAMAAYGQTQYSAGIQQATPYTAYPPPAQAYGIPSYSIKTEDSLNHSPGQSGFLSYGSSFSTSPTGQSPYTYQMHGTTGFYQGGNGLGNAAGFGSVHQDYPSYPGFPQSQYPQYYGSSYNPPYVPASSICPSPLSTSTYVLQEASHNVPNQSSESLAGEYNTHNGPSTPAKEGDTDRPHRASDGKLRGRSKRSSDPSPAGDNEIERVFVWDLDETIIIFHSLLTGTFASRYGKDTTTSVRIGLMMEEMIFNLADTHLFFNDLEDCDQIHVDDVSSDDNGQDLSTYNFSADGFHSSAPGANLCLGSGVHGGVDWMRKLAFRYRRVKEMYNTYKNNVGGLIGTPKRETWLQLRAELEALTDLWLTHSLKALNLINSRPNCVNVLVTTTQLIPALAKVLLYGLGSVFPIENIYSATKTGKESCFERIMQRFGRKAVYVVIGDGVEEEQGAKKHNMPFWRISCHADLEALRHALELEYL
Target sequence (Q15475 whole entry, looked up): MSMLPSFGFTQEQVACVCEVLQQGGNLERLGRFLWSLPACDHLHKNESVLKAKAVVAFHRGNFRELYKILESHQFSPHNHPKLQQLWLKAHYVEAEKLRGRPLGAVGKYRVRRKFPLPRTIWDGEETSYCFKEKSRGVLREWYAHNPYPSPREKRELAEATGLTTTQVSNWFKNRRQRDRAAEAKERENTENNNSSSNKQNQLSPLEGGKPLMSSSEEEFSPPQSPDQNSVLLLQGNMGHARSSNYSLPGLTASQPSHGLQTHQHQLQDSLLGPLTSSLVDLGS
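GST-Six1 + His-Eya2 (5X stock: 250/500 nM); Tris pH 8.0, 300 mM NaCl, 0.05% BSA, 0.02% Tween 20; GSH donor/Ni acceptor beads; 1 h 37 °C dark; AlphaScreen readout.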
CtBP-E1A blk: inhibitors of CtBP/E1A interaction; 340,000 tested, 0.49% active; AID 651724; activity change, % (concentration not given with the values); AlphaScreen GST-E1A/His-CtBP binding, 1536-well; stronger effect = lower value; in the data active means activity change below about -65%; inconclusive means mostly about -30% to -63%; further: on the % scale 0 is the no-effect control and ±100 the full control effect
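Steps: dispense buffer (Tris pH 8.0, NaCl 300 mM, TCEP 1 mM, BSA, Tween 20); add 5X protein mix (GST-E1A, His-CtBP, 125 nM each); pin 23 nL compound; 2 h at 37 °C, dark; add 5X beads (50 ug/mL); 1 h; read.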
ATXN2 expr inh: inhibitors of ATXN2 expression; 360,000 tested, 0.72% active; HEK-293 ATXN2-luciferase reporter, luminescence, 24 h; Potency, µM (titrated, usually from 57 µM), for inactives: top-dose activity change, negative = inhibition, usual class: inhibitors; further: potency means the concentration at half of the fitted maximal effect; on the % scale 0 is the no-effect control and ±100 the full control effect; nearly all actives have a fitted effect of over 55% in size
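ATXN2-luciferase reporter cells (luciferase flanked by upstream and downstream ATXN2 gene portions) were treated 24 h at 37 °C with compounds at up to 57 uM. SteadyGlo luminescence gave expression; GF-AFC fluorescence gave viability.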
TGFb SMAD3 inh: TGF-b pathway inhibition. Potency, µM (titrated, usually from 46.1 µM), inactives show top-dose activity, negative = inhibition, usual class: inhibitors. 410,000 tested, 1.2% active. HepG2 CAGA-GFP TGF-b/SMAD3 reporter, GFP fluorescence, 18 h; TGF-beta stimulated, 500 pg/mL final; further: potency means the concentration at half of the fitted maximal effect; on the % scale 0 is the no-effect control and ±100 the full control effect; nearly all actives have a fitted effect of over 65% in size
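TGF-beta reporter screen: HEPG2 CAGA-GFP, 1% FBS, 500 pg/mL TGF-beta final, 18 h; per-cell GFP summed per well; curves fitted and categorized by class.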
Active calls of the source: *. Unless noted, the call rests on the fitted dose curve; in most records, active means well fitted curve in the direction sought with a large enough effect; inconclusive means small, poorly fitted or top-dose-only effect, or another doubt; inactive means no such curve, though single readings can be large; an effect the other way counts as inactive or inconclusive.

Results for COc1ccc(C(=O)CCS(=O)(=O)c2ccc(C)cc2)cc1OC ?
S2 tox: inactive; HepG2 viability: 16µM*; Six1-Eya2 inh: -2; CtBP-E1A blk: -8; ATXN2 expr inh: 2%; TGFb SMAD3 inh: inconclusive

Results for Nc1c(N=Nc2ccc([N+](=O)[O-])cc2)c(S(=O)(=O)O)cc2cc(S(=O)(=O)O)c(/C=C/c3ccccc3)c(O)c12 ?
HepG2 viability: -19%; TGFb SMAD3 inh: -3%

How did CN(C)CC[C@H](CSc1ccccc1)Nc1ccc(S(=O)(=O)NC(=O)c2ccc(N3CCN(Cc4ccccc4-c4ccc(Cl)cc4)CC3)cc2)cc1[N+](=O)[O-] do in these assays?
ATXN2 expr inh: -15%

How did COC(=O)C1CCCCN1Cc1ccc2c(c1)CN(C(=O)c1csc(-c3cccs3)n1)CCO2 (configuration not stated) do in these assays?
S2 tox: inactive

Results for CCOc1ccccc1N1CC(c2nc3ccccc3n2CCOc2ccc(OC)cc2)CC1=O (configuration not stated) ?
S2 tox: 32µM*; HepG2 viability: 13µM*; ATXN2 expr inh: inconclusive; TGFb SMAD3 inh: inconclusive

What do the screens show for `COc1ccc(/C=C2\C(=O)ON=C2c2ccccc2)cc1`?
S2 tox: 20µM*; HepG2 viability: -43%; Six1-Eya2 inh: 0; CtBP-E1A blk: -1; ATXN2 expr inh: inconclusive; TGFb SMAD3 inh: -30%

Results for COc1cccc(C(=O)NC(C)c2nnc3n2CCN(CC=C(C)C)CC3)c1 (configuration not stated) ?
S2 tox: inactive

How did Cc1c(C(=O)NCc2cccc(F)c2)sc2ncnc(NCC3CCCO3)c12 (configuration not stated) do in these assays?
S2 tox: inactive

How did Oc1c(Cl)cc(Cl)cc1CNc1nccs1 do in these assays?
S2 tox: inactive; HepG2 viability: 10%; Six1-Eya2 inh: -65*; CtBP-E1A blk: -83*; ATXN2 expr inh: -2%; TGFb SMAD3 inh: -14%

How did COc1cc(/C=N/Nc2ncnc3sc4c(c23)CCC4)ccc1O do in these assays?
S2 tox: inactive; HepG2 viability: -21%; Six1-Eya2 inh: -68*; CtBP-E1A blk: -83*; ATXN2 expr inh: -4%; TGFb SMAD3 inh: 11%

How did O=C(Nc1nc(-c2ccccn2)cs1)c1ccc(Br)s1 do in these assays?
S2 tox: inconclusive; HepG2 viability: -12%; Six1-Eya2 inh: inconclusive; CtBP-E1A blk: -71*; ATXN2 expr inh: inconclusive; TGFb SMAD3 inh: -28%

How did CCN1CCS/C1=C\C=C\C1=[N+](CC)CCS1 do in these assays?
S2 tox: 24µM*; HepG2 viability: -30%; Six1-Eya2 inh: 13; CtBP-E1A blk: 0; ATXN2 expr inh: inconclusive; TGFb SMAD3 inh: inconclusive

What do the screens show for `CN(C)CCNC(=O)c1ccc2c(c1)N(Cc1c(F)cccc1Cl)C(=O)c1ccccc1S2`?
S2 tox: inactive; HepG2 viability: -67%; ATXN2 expr inh: 22µM*; TGFb SMAD3 inh: inconclusive

Results for COc1ccc(O)c(/C=N/NC(=S)Nc2cccnc2)c1 ?
S2 tox: inactive; HepG2 viability: -22%; Six1-Eya2 inh: -90*; TGFb SMAD3 inh: inconclusive

What do the screens show for `O=[N+]([O-])c1ccc(Nc2ccccc2-c2ccccc2)c2nonc12`?
ATXN2 expr inh: -29%

What do the screens show for `COc1cc(OC)nc(C(NC(=O)C2CCN(Cc3c[nH]c4ccccc34)CC2)c2ccc(Cl)cc2)n1` (configuration not stated)?
HepG2 viability: 10µM*; Six1-Eya2 inh: -19; CtBP-E1A blk: -22; ATXN2 expr inh: inconclusive; TGFb SMAD3 inh: inconclusive

What do the screens show for `CCOC(=O)c1sc(NC(=O)c2cc(-c3ccc(C)cc3)nc3ccccc23)c(C#N)c1C`?
S2 tox: inactive; HepG2 viability: -12%; Six1-Eya2 inh: -4; CtBP-E1A blk: 0; ATXN2 expr inh: 9%; TGFb SMAD3 inh: inconclusive

How did Cc1cc(C)n(CC(=O)N2CCC(n3c(C(C)C)nc4cccnc43)CC2)n1 do in these assays?
S2 tox: inactive

What do the screens show for `Nc1nc(N)c2cc(S(=O)(=O)c3cccc(C(F)(F)F)c3)ccc2n1`?
S2 tox: inactive; HepG2 viability: 1.3µM*; Six1-Eya2 inh: -1; CtBP-E1A blk: 1; TGFb SMAD3 inh: -19%

What do the screens show for `CCS(=O)(=O)Nc1ccc2[nH]c(O)c(C(=Nc3ccc(CN4CCCCC4)cc3)c3ccccc3)c2c1`?
ATXN2 expr inh: 7.7µM*

How did Cc1[nH]c(-c2ccc(F)cc2)cc1C(=O)N1CCN(c2cccc(Cl)c2)CC1 do in these assays?
S2 tox: inconclusive; HepG2 viability: -81%; Six1-Eya2 inh: -19; CtBP-E1A blk: -17; ATXN2 expr inh: inconclusive; TGFb SMAD3 inh: 25µM*

What do the screens show for `NC(N)=NCC1COC2(CCCCC2)O1` (configuration not stated)?
S2 tox: inactive

Results for Cc1nn(-c2ccccn2)c2c1C(c1ccccc1Cl)C1=C(N2)c2ccccc2C1=O (configuration not stated) ?
S2 tox: 2.2µM*; HepG2 viability: -1%; Six1-Eya2 inh: -24; CtBP-E1A blk: 4; ATXN2 expr inh: inconclusive; TGFb SMAD3 inh: -4%

How did O=C(c1ccc(-c2ccccc2)cc1)N1CCN(c2ccc3c(c2)C2CC3CCN2C(=O)OCc2ccccc2)CC1 (configuration not stated) do in these assays?
S2 tox: inactive; HepG2 viability: 12%; Six1-Eya2 inh: -23; CtBP-E1A blk: inconclusive; ATXN2 expr inh: 4%; TGFb SMAD3 inh: inconclusive

Results for COc1ccc2c(CNCCc3cccs3)c(C(=O)O)n(Cc3ccc(F)cc3Cl)c2c1 ?
HepG2 viability: 18µM*; TGFb SMAD3 inh: inconclusive

How did c1ccc(CNc2nc(NCc3ccccc3)c3sccc3n2)cc1 do in these assays?
S2 tox: inconclusive; HepG2 viability: -27%; Six1-Eya2 inh: 0; CtBP-E1A blk: -6; ATXN2 expr inh: 0%; TGFb SMAD3 inh: inconclusive

Results for CCS(=O)(=O)NCC(c1cccnc1)N1CCN(c2ccc(OC)cc2)CC1 (configuration not stated) ?
S2 tox: inactive; HepG2 viability: 3%; Six1-Eya2 inh: 1; CtBP-E1A blk: -75*; ATXN2 expr inh: 4%; TGFb SMAD3 inh: 1%
